# Laboratory results from PubChem BioAssay (NCI).
# This is part of a sample that, as a whole, favours compounds with a hit. Of some 79,000 tested, about 15% had one in any assay. A number with no mark means an inactive call. The source made the active and inactive calls. Rule as the data show it: active = growth inhibition above about 70%; inactive = the rest.
# Tests used:
# [1] = NCI Yeast Anticancer Drug Screen. Data for the rad50 strain (AID 155);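 also: 0% = growth of vehicle-only cultures of the same strain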; settings: S. cerevisiae rad50 strain growth inhibition, hits give high values
# How it was run: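 Compounds were tested on a yeast strain with an engineered DNA damage repair alteration; the reported value is growth inhibition normalised to vehicle treatment.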
# [2] = NCI Yeast Anticancer Drug Screen. Data for the mec2-1 strain (AID 157); settings: S. cerevisiae mec2-1 strain, hits give high values
# How it was run: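 Test agents were screened against the mec2-1 yeast strain, with defined DNA repair or cell cycle alteration. Growth was scored as inhibition against vehicle-only controls.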
# [3] = NCI Yeast Anticancer Drug Screen. Data for the sgs1 mgt1 strain (AID 161);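 also: 0% = growth of cultures given vehicle only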; settings: S. cerevisiae sgs1 mgt1 strain, hits give high values
# How it was run: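 Genetically altered yeast, compound exposure, growth inhibition relative to vehicle.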
# [4] = NCI Yeast Anticancer Drug Screen. Data for the cln2 rad14 strain (AID 165);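 also: 0% = growth equal to vehicle treated cultures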; settings: S. cerevisiae cln2 rad14 strain, hits give high values
# How it was run: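 Growth of compound-exposed yeast (cln2 rad14 genotype) measured and expressed as inhibition relative to vehicle.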
# [5] = NCI Yeast Anticancer Drug Screen. Data for the bub3 strain (AID 167); settings: S. cerevisiae bub3 mutant strain, hits give high values
# How it was run: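 Growth of a checkpoint-deficient yeast mutant is measured after compound exposure. Values represent inhibition relative to vehicle.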
# [6] = NCI Yeast Anticancer Drug Screen. Data for the mlh1 rad18 strain (AID 175); settings: S. cerevisiae mlh1 rad18 strain growth inhibition, hits give high values
# How it was run: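 In this whole-cell yeast screen, a strain with altered DNA damage repair is challenged with compound, and its growth is measured against matched vehicle-treated controls.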
# [7] = at 5.0 µM (retest, dose inferred, filed as 0.5)
# [8] = at 50.0 µM (retest, dose inferred, filed as 5.0)
Compound,"growth inhibition [1, 7] [%]","growth inhibition [1, 8]",growth inhibition ([1]; at 50.0 µM),"growth inhibition [2, 7] [%]","growth inhibition [2, 8]",growth inhibition ([2]; at 50.0 µM),"growth inhibition [3, 7] [%]","growth inhibition [3, 8]",growth inhibition ([3]; at 50.0 µM),"growth inhibition [4, 7] [%]","growth inhibition [4, 8]",growth inhibition ([4]; at 50.0 µM),"growth inhibition [5, 7] [%]","growth inhibition [5, 8]",growth inhibition ([5]; at 50.0 µM),"growth inhibition [6, 7] [%]","growth inhibition [6, 8]",growth inhibition ([6]; at 50.0 µM)
Cc1ccccc1C(CC(=O)O)C(C)c1ccccc1 (configuration not stated),14,53%,20.5%,18,53%,88.8% (active),9,66%,77.9% (active),13,60%,73.2% (active),32,80% (active),97.2% (active),12,45%,86.2% (active)
O=C(O)c1ccccc1C1c2ccccc2Oc2ccccc21,36,5%,95.4% (active),-2,16%,94% (active),-3,3%,95.4% (active),5,6%,97.3% (active),7,17%,91.2% (active),0,7%,95.8% (active)
COc1ccc2[nH]cc(C(=O)O)c2c1,-4,55%,38%,-5,65%,2.6%,7,31%,66.3%,0,36%,40%,1,46%,79.8% (active),-30,84% (active),25%
O=[N+]([O-])c1ccc2c(c1)/C(=N\O)c1cc(Br)ccc1-2,14,39%,91.4% (active),5,24%,71% (active),13,33%,67.2%,-2,14%,35.4%,-5,3%,13.7%,10,29%,96.8% (active)
NC(=O)c1oc([N+](=O)[O-])c(-c2ccccc2)c1-c1ccccc1,9,38%,12.4%,5,50%,16.6%,14,61%,55.4%,-6,10%,-22.6%,16,80% (active),92.2% (active),11,78% (active),64.2%
COc1ccc(C2C3C(=O)OCCOC(=O)C3C2c2ccc(OC)c(OC)c2)cc1OC (configuration not stated),1,49%,12.5%,13,51%,17.2%,4,49%,14.2%,21,59%,7.7%,15,62%,18.9%,15,67%,37.5%
Oc1cccnc1CN1CCCCC1,-5,19%,-11.7%,6,22%,-3.1%,7,8%,-28.5%,14,14%,85.7% (active),-21,7%,-10.8%,19,46%,-21.1%
Cc1cc(O)c(O)cc1C/C=C/c1ccccc1,-1,92% (active),53.2%,1,97% (active),26.7%,5,97% (active),51.5%,-5,82% (active),42.5%,0,96% (active),53.2%,-10,96% (active),40.6%
Cc1ccccc1Sc1ccccc1[N+](=O)[O-],2,35%,12.9%,1,5%,12.8%,0,27%,26.1%,5,7%,11.1%,-1,8%,20.6%,2,39%,74.5% (active)
